JMJD2A Tudor = blocks the human JMJD2A Tudor domain | AID 504339 | Potency, µM (series often up to 114 µM), for inactives: at the highest dose activity change, negative = inhibition, actives largely listed as inhibitors | 390,000 compounds, 4.4% hits | AlphaScreen JMJD2A-Tudor / H3K4me3 peptide binding; note: potency is the fitted concentration of half-maximal effect; % is set by controls: 0 for no effect and ±100 for the full control effect; nearly all actives have a fitted effect of over 50% in size
PI5P4K alpha inh = PI5P4K alpha (human) kinase inhibition. P48426. PI5P4Kalpha enzyme, ADP-Glo luminescence, 60 min; stronger effect = lower value. max response, %. 330,000 compounds, 1.2% hits; active = max response of -50% or lower; inconclusive = between -30% and -50%; inactive = -30% or higher; note: value at the top dose of about 77 µM; % is set by controls: 0 for no effect and ±100 for the full control effect
Target sequence (P48426 whole entry, looked up): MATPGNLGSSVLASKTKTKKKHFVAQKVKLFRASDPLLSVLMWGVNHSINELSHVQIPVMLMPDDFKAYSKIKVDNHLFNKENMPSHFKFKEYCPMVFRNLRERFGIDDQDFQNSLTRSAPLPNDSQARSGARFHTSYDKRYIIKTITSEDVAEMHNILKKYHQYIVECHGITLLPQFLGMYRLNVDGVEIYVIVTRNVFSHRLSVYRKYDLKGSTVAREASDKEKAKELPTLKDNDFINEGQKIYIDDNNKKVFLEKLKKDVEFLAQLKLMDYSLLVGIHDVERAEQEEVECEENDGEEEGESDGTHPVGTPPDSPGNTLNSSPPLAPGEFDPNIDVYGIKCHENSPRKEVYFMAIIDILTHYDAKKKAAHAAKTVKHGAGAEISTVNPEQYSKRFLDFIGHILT
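ADP-Glo luminescence end-point after a 60 min room-temperature kinase reaction. PI5P4Kalpha and substrate in HEPES pH 7.4 buffer with EGTA, 0.1% CHAPS and 5% DMSO; ATP at 5 microM final.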
G9a block = inhibitors of human histone lysine methyltransferase G9a; Q96KQ7; G9a H3K9 monomethylation, AlphaScreen, 2 h; Potency, µM (titrated, usually from 102 µM), for inactives: top-dose activity, negative = inhibition, most hits filed as inhibitors; 350,000 compounds, 8.8% hits; AID 504332; note: potency is the fitted concentration of half-maximal effect; % is set by controls: 0 for no effect and ±100 for the full control effect; nearly all actives have a fitted effect of over 75% in size
Target sequence (Q96KQ7 913-1193 limits assumed): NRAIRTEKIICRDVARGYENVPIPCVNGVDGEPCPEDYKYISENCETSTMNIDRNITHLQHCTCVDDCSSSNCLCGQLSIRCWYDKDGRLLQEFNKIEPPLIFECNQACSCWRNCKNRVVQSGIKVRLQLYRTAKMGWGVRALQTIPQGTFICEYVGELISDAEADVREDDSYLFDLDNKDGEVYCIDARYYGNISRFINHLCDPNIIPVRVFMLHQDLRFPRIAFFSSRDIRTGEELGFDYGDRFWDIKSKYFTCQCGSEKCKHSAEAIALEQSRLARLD
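Quantitative HTS format: methyltransferase activity on a biotin-tagged H3K9 peptide is measured by AlphaScreen, using a rabbit anti-monomethyl-H3K9 antibody with streptavidin donor and anti-IgG acceptor beads. Final levels are 20 nM enzyme, 500 nM peptide, 20 uM SAM; 2 h RT.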
HP1b binding inh = HP1-beta chromodomain-methylated histone interaction inhibition | P83916 | AlphaScreen HP1-beta / biotin-H3K9me3 peptide binding | Potency, µM (highest dose often 114 µM), for inactives: at the highest dose activity change, negative = inhibition, usual class: inhibitors | 390,000 compounds, 0.56% hits | AID 540317; note: potency is the fitted concentration of half-maximal effect; nearly all actives have a fitted effect of over 70% in size
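HP1-beta protein (50 nM final) preincubated 30 min at room temperature with biotinylated H3(1-18)K9me3 peptide (50 nM) in PBS pH 7.4, 0.01% Tween-20, then compound added for 30 min. AlphaScreen streptavidin donor/nickel chelate acceptor beads (10 ug/mL final), 30 min dark, luminescence read.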
PLK1 PBD inh = blocks phosphopeptide binding to human PLK1 polo-box domain; P53350; Plk1 PBD binding of FITC phosphopeptide, fluorescence polarization; Potency, µM, for the others: max response, negative = inhibition, actives largely listed as inhibitors; 360,000 compounds, 2.8% hits; AID 720504; note: potency is the fitted concentration of half-maximal effect; series mostly up to about 57 µM; % is set by controls: 0 for no effect and ±100 for the full control effect; nearly all actives have a fitted effect of over 65% in size
BAZ2B block = inhibitors of human BAZ2B bromodomain; Potency, µM (highest dose often 114 µM), for inactives: at the top dose activity change, negative = inhibition, actives largely listed as inhibitors; AID 504333; AlphaScreen BAZ2B-H3K14Ac peptide displacement; 360,000 compounds, 4.4% hits; note: potency is the fitted concentration of half-maximal effect; % is set by controls: 0 for no effect and ±100 for the full control effect; nearly all actives have a fitted effect of over 60% in size
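Multi-concentration screen (max 110 uM) measuring displacement of acetylated histone H3 peptide from BAZ2B by AlphaScreen, using 50 nM protein, 50 nM peptide and 10 ug/mL streptavidin donor plus Ni-chelate acceptor beads.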
* = called active by the depositor; ? = inconclusive; · = no result shown; ! = a repeat was not active; [ ] = remark or other dose. An excerpt weighted towards active compounds, which were near 12% of everything screened. Unless noted, calls come from the whole dose curve; as a rule, active = well fitted curve in the direction sought with a large enough effect; inconclusive = small, poorly fitted or top-dose-only effect, or another doubt; inactive = no such curve, though single readings can be large; an effect the other way counts as inactive or inconclusive.

SMILES	JMJD2A Tudor	PI5P4K alpha inh	G9a block	HP1b binding inh	PLK1 PBD inh	BAZ2B block
COc1ccc(C(=O)NCc2ccc3[nH]c(C)cc3c2)cc1OC	-30%	-11	35µM*	24%	-5%	?
Cc1ccc(-c2nc(NC(=O)CSc3cc(C)c4ccccc4n3)ns2)cc1	?	0	35µM*	-14%	?	10µM*!
CCCCN(CCCNC(=O)c1cc(Nc2ccc(OC)c(OC)c2)nc2ccccc12)Cc1ccccc1	28µM*	·	11µM*	?	·	·
COc1ccc(/C=C2\CCc3ccccc3C2=O)cc1O	?	-5	79µM*	-14%	-4%	?
CCCCc1cc(=O)oc2cc(C)c3c(C)coc3c12	50%	·	17%[59 µM]	42%	·	-14%
CCc1ccc(NC(=O)CC(NCc2cccnc2)C(=O)O)cc1 (centres undefined)	1%	·	?	29%	·	4%
O=C(O)c1ccc(-c2ccc(-c3ccccc3)cc2)s1	·	·	?	·	·	50µM*
CCOC(=O)C1=C(CN2CCN(C)CC2)NC(=O)NC1c1ccc(F)cc1 (centres undefined)	10%	·	4%[59 µM]	22%	·	6%
O=C(N/N=C/c1cc2c(cc1Br)OCO2)c1ccccn1	-28%	-3	1%	9%	6%	-31%
O=C(CSc1nnc2ccccn12)N1CCc2ccccc2C1	-7%	-5	?	35%	-8%	7%
O=S(=O)(NC1=NCCCCC1)c1cc(F)ccc1F	-16%	0	·	-15%	-9%	·
Nc1cc(=O)[nH]c(SCC(=O)Nc2cc(S(=O)(=O)N3CCCCC3)ccc2Cl)n1	-7%	-16	-7%[12.7 µM]	20%	-16%	6%
Cc1ccccc1N1CC(c2nnc(NC(=O)c3ccco3)s2)CC1=O (centres undefined)	-12%	·	8.9µM*	-6%	·	?
CC1(C)Cc2c(ccc3ccccc23)C(=O)N1	-1%	-14	-1%[12.7 µM]	45%	-9%	4%
Cc1ccc(-n2c(=O)c3c(c4cc(C)ccc4n3C)n(CC(=O)NCCC3=CCCCC3)c2=O)cc1	-7%	·	-13%[59 µM]	19%	·	0%
C=CCNC(=S)NNc1nc2c(c(=O)[nH]1)C1(CCCC1)Cc1ccccc1-2	?	-19	?	-20%	?	?
Cc1cccc(NC(=O)c2cccc(C(=O)Nc3cccc(C)n3)c2)n1	-17%	-11	?	26%	-20%	-28%
N#Cc1ccc(CN2CCN(C(=O)CCNS(=O)(=O)c3ccc(F)c(Cl)c3)CC2)cc1	-16%	1	?	26%	-7%	0%
Cc1[nH]n2c(=O)cc(-c3ccc(Cl)cc3)nc2c1-c1ccccc1	?	·	4%[59 µM]	-4%	·	32µM*
O=C(O)/C=C\C(=O)Nc1ccccc1N1CCN(c2ccccc2)CC1	-21%	-4	45µM*	22%	-12%	?
O=C(O)Cn1cc(/C=N/Nc2ccc([N+](=O)[O-])cn2)c2ccccc21	?	-11	45µM*	?	-1%	?
COCC(=O)Nc1ccc(Nc2ccccc2)cc1	-24%	-13	?	-7%	-13%	40µM*
COC(=O)c1cc2c(ccn2-c2ccc(F)cc2)n1Cc1ccc(OC(C)=O)cc1	?	11	50µM*	0%	2%	?
Cc1[nH]c2ccc(C(=O)N3CCN(c4cccc(Cl)c4)CC3)cc2c1C	?	7	40µM*	-5%	0%	?
O=C(O)[C@H](CC(=O)N1C[C@H]2CCCC[C@H]2C1)Cc1ccccc1	·	·	5%[12.7 µM]	·	·	·
SMILES	JMJD2A Tudor	PI5P4K alpha inh	G9a block	HP1b binding inh	PLK1 PBD inh	BAZ2B block
Cc1ccc(NS(=O)(=O)c2ccc3[nH]c4c(c3c2)CCCCC4)cc1	?	·	14µM*	-19%	·	-31%[57.1 µM]
O=C(NNC(=S)NC(=O)c1ccccc1)c1ccc([N+](=O)[O-])cc1	-26%	-9	48%[0.501 µM]	0%	27µM*	5%
COc1ccc(N2CCN(C(c3cccs3)C(C)NS(C)(=O)=O)CC2)cc1 (centres undefined)	-28%	-10	56µM*	10%	-7%	·
CC(C)C[C@H](N)c1nnc(SCc2ccc(Cl)cc2)o1	3%	2	22%[12.7 µM]	38%	-21%	1%
Cc1cccc(N(CC(=O)Nc2ccccc2C(F)(F)F)S(=O)(=O)c2ccccc2)c1C	-16%	·	-33%[59 µM]	20%	·	-3%
CC1CCCN(CCCNS(=O)(=O)c2cc(Br)cc3c2N(C(=O)C2CC2)CC3)C1 (centres undefined)	-2%	1	26%[59 µM]	24%	0%	4%
CC1CCCN(CCOc2ccc3ccccc3c2Br)C1 (centres undefined)	?	34	?	?	-9%	22µM*
CC(=O)Nc1ccc(C2=NN(C)C(=NCc3ccccc3)SC2)cc1	45µM*	?	?	-11%	30µM*	·
COC(=O)c1cc(OC)c(=O)c2c(OC)c(OC)ccc2c1	·	·	-40%[2.33 µM]	·	·	·
Brc1ccc(C2=Nn3cnnc3SC2)cc1	-17%	1	·	17%	-6%	9%
CCC(=O)N1CCC1(C)C(=O)NS(=O)(=O)c1cccc(C#N)c1 (centres undefined)	·	1	·	·	-6%	·
Cc1cc(NC(=O)CSc2nnc3c(C)cc4cc5c(cc4n23)OCO5)no1	·	·	35µM*	·	·	-3%
COc1ccccc1C(=O)NCC(=O)NCC1(N2CCCCC2)CCCCC1	-4%	1	-7%	9%	-9%	4%
NC(=O)C1CCN(C(=O)CSc2ccsc2[N+](=O)[O-])CC1	-22%	-12	?	23%	-17%	-21%
CCOCCCn1c(=S)[nH]c2ncccc2c1=O	22µM*	-6	56µM*	55%	0%	-13%
CCc1ccc(O)c(N=Cc2cccc(C)c2O)c1	?	·	2.5µM*	-3%	0%	-34%
COCCNC(=O)C1CCCN(C(=O)c2cc(-c3cccs3)oc2C)CC1 (centres undefined)	·	-2	·	·	-4%	·
COc1cc(/C=N/Nc2ccccn2)cc(OC)c1O	-25%	-2	28µM*	15%	-22%	-17%
CCc1nnc(NC(=O)c2ccc(S(=O)(=O)N3CCCC(C)C3)cc2)s1 (centres undefined)	-10%	1	-4%	59%	2%	-22%
CCCn1c(N)c(C(=O)CN2CCN(S(=O)(=O)c3cccc(Cl)c3)CC2)c(=O)[nH]c1=O	-16%	-4	·	49%	0%	·
Oc1ccccc1C=NNC(=S)NC1CC2C=CC1C2 (centres undefined)	·	-16	·	·	-2%	·
S=c1[nH]nc(C2(c3ccccc3)CCCC2)o1	-22%	-10	-130%[59 µM]	53%	-13%	-35%
O=C(NCc1ccc2c(c1)OCO2)c1ccc2c(c1)OCO2	-17%	-1	39%[12.7 µM]	24%	-2%	-15%
CCCCCCN1CC(O)=C(c2ccccc2)C1=N	-7%	0	8%[59 µM]	15%	0%	-4%
